Assay results reported in the supplement of paper PMC6555819.

What was measured:
Assay in all cases: PBM binding z-score (relative to random genomic background probes); higher = stronger binding; sequences stand for … in GC…GCGATTGACAGCGTAGAATGAAGG
[1] = system: PPARg:RXRa DBDmut IVT, anti-RXR (DBD mutation: RXRa K156A/R161A, NR concentration 270 nM, RXRa partner concentration 90 nM)
Method in brief: (§1)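 Each nuclear receptor dimer, without ligand, was incubated for 1 h on custom Agilent 4×180K protein-binding microarrays. Binding was detected with antibodies against each partner (one per run), and scanned fluorescence was regression-normalized. The binding z-scores are referenced to random human genomic background probes.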

[2] = system: PPARg:RXRa IVT, anti-PPARg (NR concentration 270 nM, RXRa partner concentration 90 nM)
Method in brief: as §1

[3] = system: PPARg DBDmut:RXRa IVT, anti-PPARg (DBD mutation: PPARg1 K132A/R137A, NR concentration 270 nM, RXRa partner concentration 90 nM)
Method in brief: as §1

[4] = system: PPARg DBDmut IVT, anti-PPARg (DBD mutation: PPARg1 K132A/R137A, NR concentration 270 nM)
Method in brief: as §1

[5] = system: PPARg homodimer (NR concentration 180 nM)
Method in brief: as §1

[6] = system: PXR:RXRa (NR concentration 270 nM, RXRa partner concentration 90 nM)
Method in brief: as §1

[7] = system: PXR homodimer (NR concentration 270 nM)
Method in brief: as §1

[8] = system: RARa:RXR (NR concentration 270 nM, RXRa partner concentration 90 nM)
Method in brief: as §1

[9] = system: RARa homodimer (NR concentration 270 nM)
Method in brief: as §1

[10] = system: RARb:RXRa (NR concentration 270 nM, RXRa partner concentration 90 nM)
Method in brief: as §1

Row | Sequence | PBM binding z-score [1] | PBM binding z-score [2] | PBM binding z-score [3] | PBM binding z-score [4] | PBM binding z-score [5] | PBM binding z-score [6] | PBM binding z-score [7] | PBM binding z-score [8] | PBM binding z-score [9] | PBM binding z-score [10]
1 | CCACGGAGGACAACAGGAGGTCAGAGCTGCCAGA | -0.448 | 0.453 | -0.512 | -0.952 | 1.79 | 2.21 | 0.52 | 2.53 | 1.2 | 2.99
2 | CCAGACAGGTGAAAGGTAACTCTGTCTGGTACGC | 2.33 | 3.16 | 0.131 | -0.269 | 0.283 | 1.16 | -0.171 | 2.16 | -0.0874 | 1.24
3 | CAAACTAGGTCAAGAGCTCAAAGTCCGCTTCCCG | 8.17 | 8.44 | 4.03 | 2.91 | 2.57 | 1.06 | -0.169 | 2.14 | 0.0982 | 3.99
4 | TCTGCTAGGTCACTTGGTCAGCTAACGAGCTGCC | 4.06 | 4.55 | 2.55 | 1.22 | 0.811 | 0.889 | -0.812 | 1.93 | -0.792 | 3.81
5 | ACTATCAGTTGAGACGAGGGCAACCGATAGGTTG | -0.519 | 0.218 | -0.42 | -0.235 | 0.148 | 1.44 | -0.0291 | 0.7 | -0.128 | 0.903
6 | AGAACGAGGGCAAGGAGTTGATAGCACGGGTGGC | 2.54 | 2.09 | 1.19 | -0.462 | 0.0784 | 0.742 | 1.54 | 0.14 | -0.0474 | 2.15
7 | TTTTGTAGATCAATAGAGGTTAAGAAAGTGCGCT | 1.22 | 1.99 | 1.51 | 1.54 | 1.32 | 3.37 | 0.915 | 2.2 | 1.45 | 1.15
8 | GCGACTGGGGCATCAGGAGGTTACCATAACTTAA | 3.82 | 3.59 | -0.435 | -0.747 | 0.816 | 0.63 | -0.0464 | 1.16 | -0.466 | 1.21
9 | GATACAGGGTCGAGGCCAGAGTACGCGTATTGAT | -0.175 | 0.711 | -0.769 | -0.92 | 0.109 | 0.68 | -0.735 | 1.37 | -0.498 | 1.91
10 | GCTTGTAGATCAAGGTTAAGGAAGACTAAGCTAA | 1.33 | 1.17 | -0.221 | 0.338 | 0.301 | 0.301 | -0.237 | 0.84 | -0.272 | 0.798
11 | CCTACTGGGCCACGAAAGGTCATTGAGTCAGTGA | 5.96 | 6.12 | 0.241 | -0.3 | 3.76 | 5.49 | 1.93 | 5.72 | 1.51 | 4.04
12 | GCATATAGGTAAAACAAGGTGAAAGTCCGATTGT | 3.96 | 3.34 | 0.889 | 0.508 | 0.332 | 0.851 | -0.261 | 1.85 | -0.0924 | 0.432
13 | AGAATGAGGTTAAGATCAGGTAAACAGAATACAT | 2.37 | 2.93 | 1.7 | 0.933 | 0.782 | 1.52 | 0.259 | 2.3 | 0.662 | 1.98
14 | TCATATAGGTAAAGGTGAGAGTCGAACGATATGA | 4.15 | 4 | 1.24 | 1.62 | 0.906 | 0.649 | 0.0264 | 1.29 | 0.387 | 1.69
15 | TCATATAGGTAAACATGTGAAAGTCCGTAAGTTA | 4.4 | 3.17 | 1.32 | 1.79 | 0.718 | 0.808 | 0.34 | 0.815 | 1.18 | 0.412
16 | AATACAGGGTCATCGTTGGCCAGAGTACGCACAG | 2.72 | 4.4 | 1.78 | 2.43 | 2.34 | 4.57 | 0.72 | 5.31 | 1.34 | 4.37
17 | CCTACGGGGCCATCAGGTCATTGATATCAACGTT | 1.08 | 2.4 | -0.644 | -0.657 | 1.9 | 2.18 | 0.639 | 2.97 | 0.686 | 2.86
18 | GCTTCTAGGTCAACTGATGGTCAGCTAAAGCTCG | 7.69 | 7.25 | 0.0953 | 0.797 | 2.01 | 1.97 | -0.405 | 3.16 | 0.124 | 4.42
19 | GCTATTAGTTGAAAGGGAAACCGAATGATTCTCG | 0.303 | 0.0307 | 0.646 | 0.468 | 0.766 | -0.0354 | 0.0349 | 0.204 | 1.17 | -0.128
20 | GATACAGGGTCAGCAAGAGGCCAGAGTATGGAAA | 0.915 | 2.6 | -0.173 | -0.37 | 1.98 | 3.23 | 0.0143 | 4.07 | 0.301 | 4.18
21 | TCATATAGGTAATCCAGGTGAAAGTCGGCATCTA | 4.8 | 4.82 | 1.66 | 1.21 | 1.69 | 0.657 | 0.114 | 1.28 | 0.866 | 0.724
22 | CTCGAAAGGTCGTGCACAGGTGAGTATACCAAAC | 0.853 | 2.21 | 0.533 | 0.411 | 2.02 | 3.56 | 0.388 | 4.46 | 0.659 | 4.07
23 | ACTATTAGTTGAGACGAGGGCAACAGATAGGTTG | 0.565 | 0.556 | 0.565 | 1.23 | 0.704 | 1.13 | 0.384 | 0.971 | 0.692 | 0.75
